Measurements taken from PubChem BioAssay (EPA / NIEHS).
Some compounds were tested as several samples or in several runs, with calls that do not always agree. Activity calls are given as the source filed them. Rule for the calls: active = hit-call score of the fitted dose curve at least 0.9, where 1 is the maximum; inactive = score below 0.9.

Columns and labels:
[1] = ATG_ISRE_CIS: Attagene CIS-FACTORIAL HepG2 Assay for human Interferon Regulatory Factor 1 (IRF1) binding to an Interferon-Stimulated Response Element (ISRE) (AID 2282948); details: HepG2 ISRE cis-reporter (Attagene), mRNA transcription readout; actives raise or lower the signal
Procedure, shortened: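 Quantitation relies on labelled RT-PCR fragments separated by capillary electrophoresis. Human HepG2 cells bearing cis-promoter reporter constructs were treated 24 h; DMSO served as baseline for bidirectional fitting.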

[2] = ATG_M_32_CIS: Attagene CIS-FACTORIAL HepG2 Assay for M32 Transcription Factor (Internal Marker) (AID 2282949); details: HepG2 Attagene cis-factorial M32 reporter, mRNA; actives raise or lower the signal;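 note: background control marker of the multiplexed CIS panel rather than a real target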
Procedure, shortened: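 HepG2 cells transiently transfected with multiplexed cis-regulated reporter units, dosed 24 h. Reporter mRNA quantified by RT-PCR, 6-FAM labelling, HpaI digestion and capillary electrophoresis; bidirectional fit vs DMSO.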

[3] = ATG_M_06_CIS: Attagene CIS-FACTORIAL HepG2 Assay for M06 Transcription Factor (Internal Marker) (AID 2282950); details: HepG2 Attagene CIS-FACTORIAL M06 internal marker reporter; actives raise or lower the signal
Procedure, shortened: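 Cells (HepG2, transiently carrying cis-driven reporter units) receive chemical for 24 h before RNA isolation. Reporter cDNA is PCR-amplified, FAM-labelled by primer extension, HpaI-digested and sized on a capillary analyser.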

[4] = target: Hepatocyte nuclear factor 6 (Homo sapiens) (UniProt Q9UBC0); assay: ATG_HNF6_CIS: Attagene CIS-FACTORIAL HepG2 Assay for human Hepatocyte Nuclear Factor 6 (HNF6) (AID 2282952); details: HepG2 Attagene cis-factorial HNF6 reporter transcription; actives raise or lower the signal
Procedure, shortened: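 Reporter mRNA induction or loss in HepG2 after 24 h exposure; transient cis-MRTU transfection; fragments quantified by capillary electrophoresis; bidirectional analysis, DMSO as negative control.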

[5] = target: Heat shock factor protein 1 (Homo sapiens) (UniProt Q00613); assay: ATG_HSE_CIS: Attagene CIS-FACTORIAL HepG2 Assay for human Heat Shock Transcription Factor 1 (HSE) (AID 2282953); details: HepG2 HSE cis-reporter, Attagene RNA transcription; actives raise or lower the signal
Procedure, shortened: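 Liver-derived HepG2 cells carry transiently introduced multiple reporter units governed by cis promoters. Reporter RNA measured 24 h post-dose through reverse transcription, PCR amplification, fluorescent labelling and capillary electrophoresis, normalised to DMSO.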

[6] = ATG_MRE_CIS: Attagene CIS-FACTORIAL HepG2 Assay for human Metal Responsive Element (MRE) (AID 2282954); details: HepG2 MRE cis-reporter transcription, Attagene multiplex; actives raise or lower the signal
Procedure, shortened: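 Step one: transfect HepG2 with cis-regulated reporter units. Step two: dose 24 h. Step three: isolate RNA, RT-PCR, 6-FAM label, HpaI digest, capillary electrophoresis. Fit bidirectionally to DMSO.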

[7] = target: Paired box protein Pax-6 (Homo sapiens) (UniProt P26367); assay: ATG_Pax6_CIS: Attagene CIS-FACTORIAL HepG2 Assay for human Paired Box 6 (PAX6) (AID 2282956); details: HepG2 CIS-FACTORIAL PAX6 reporter transcription, RNA readout; actives raise or lower the signal
Procedure, shortened: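 After twenty-four hours of chemical exposure, transfected HepG2 cells are harvested for RNA. Cis-promoter reporter transcripts are amplified, fluorescently labelled and sized by capillary electrophoresis, with gain and loss of signal scored against DMSO.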

[8] = ATG_PPRE_CIS: Attagene CIS-FACTORIAL HepG2 Assay for human Peroxisome Proliferator-activated Response Element (PPRE) (AID 2282958); details: HepG2 PPRE cis-element reporter, Attagene transcription factor profiling; actives raise or lower the signal
Procedure, shortened: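 DMSO served as negative control and baseline for bidirectional curve fitting. Signal came from PPRE-regulated reporter mRNA in HepG2 cells, measured 24 h post-dosing by RT-PCR, 6-FAM primer extension and capillary electrophoresis.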

[9] = ATG_RORE_CIS: Attagene CIS-FACTORIAL HepG2 Assay for human RAR-related Orphan Receptor Element (RORE) (AID 2282959); details: HepG2 Attagene cis-factorial RORE reporter, mRNA; actives raise or lower the signal
Procedure, shortened: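 Transfect HepG2 with MRTUs; treat 24 h; extract RNA; RT with oligo(dT); PCR with reporter-specific primers; 6-FAM primer extension; HpaI digest 2 h at 37 C; capillary electrophoresis. Fit vs DMSO, bidirectional.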

[10] = ATG_Sox_CIS: Attagene CIS-FACTORIAL HepG2 Assay for human SRY-box transcription factor (SOX) (AID 2282960); details: HepG2 Attagene cis-factorial SOX reporter, mRNA; actives raise or lower the signal
Procedure, shortened: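 Fluorescence-labelled cDNA fragments from reporter transcripts, sized by CE, give the signal. Cells: HepG2, transiently transfected with cis-regulated reporter units. Exposure 24 h; DMSO negative control; bidirectional curve fitting.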

[11] = target: Transcription factor Sp1 (Homo sapiens) (UniProt P08047); assay: ATG_Sp1_CIS: Attagene CIS-FACTORIAL HepG2 Assay for human Specificity Protein 1 (Sp1) (AID 2282961); details: HepG2 Sp1 cis-reporter transcription, actives raise or lower the signal
Procedure, shortened: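 Chemicals are dosed onto HepG2 cells transfected with multiple cis-promoter reporter constructs, and after 24 h reporter RNA is reverse-transcribed, PCR-amplified and resolved by capillary electrophoresis for fluorescence quantitation; activity is scored up or down against DMSO.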

[12] = ATG_SREBP_CIS: Attagene CIS-FACTORIAL HepG2 Assay for human Sterol Regulatory Element Binding (SREBP) (AID 2282962); details: HepG2 Attagene cis-factorial SREBP reporter, mRNA; actives raise or lower the signal
Procedure, shortened: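 Twenty-four hours after chemical dosing of transfected HepG2 cultures, reporter RNA was converted to cDNA, amplified, end-labelled with 6-FAM and resolved by capillary electrophoresis. Responses were fitted relative to DMSO.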

[13] = target: Signal transducer and activator of transcription 3 (Homo sapiens) (UniProt P40763); assay: ATG_STAT3_CIS: Attagene CIS-FACTORIAL HepG2 Assay for human Signal Transducer and Activator of Transcription 3 (STAT3) (AID 2282963); details: HepG2, Attagene cis-factorial STAT3 reporter transcription; actives raise or lower the signal
Procedure, shortened: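 Transcript-level reporter assay. HepG2 transient MRTU transfection, 24 h exposure, fluorescence detection after RT-PCR and CE; DMSO baseline.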

[14] = ATG_TA_CIS: Attagene CIS-FACTORIAL HepG2 Assay for human TA Basal Promoter (AID 2282964); details: HepG2 Attagene CIS-factorial TA basal promoter reporter; actives raise or lower the signal
Procedure, shortened: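 Background internal-marker endpoint from a 52-component HepG2 cis-reporter panel. Cells treated 24 h; reporter transcripts quantified via RT-PCR and CE fluorescence against DMSO baseline.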

[15] = ATG_TCF_b_cat_CIS: Attagene CIS-FACTORIAL HepG2 Assay for human T-Cell-Factor with beta-catenin (TCF/b-cat) (AID 2282965); details: HepG2 TCF/beta-catenin cis-reporter transcription, actives raise or lower the signal
Procedure, shortened: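 In this cis-format system, transfected HepG2 cells report endogenous transcription factor activity. Readout after 24 h exposure is reporter transcript abundance from RT-PCR and capillary electrophoresis, analysed for gain or loss of signal versus DMSO.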

[16] = target: Hypoxia-inducible factor 1-alpha (Homo sapiens) (UniProt Q16665); assay: ATG_HIF1a_CIS: Attagene CIS-FACTORIAL HepG2 Assay for human Hypoxia Inducible Factor 1 (HIF1A) (AID 2282951); details: HepG2 Attagene cis-factorial HIF1a reporter transcription; actives raise or lower the signal
Procedure, shortened: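 Cis-element reporter constructs were transiently transfected into HepG2 cells, which were treated for 24 h; reporter RNA was reverse-transcribed, amplified, labelled and resolved by capillary electrophoresis.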

[17] = ATG_PBREM_CIS: Attagene CIS-FACTORIAL HepG2 Assay for human Phenobarbital-responsive Enhancer Module (PBREM) (AID 2282955); details: HepG2 PBREM cis-reporter, Attagene multiplexed transcription; actives raise or lower the signal
Procedure, shortened: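 Multiplexed cis-reporter readout in human hepatoma HepG2 cells; PBREM-regulated transcript quantified after 24 h exposure by fluorescent RT-PCR fragment analysis. Signal changes up or down fitted relative to DMSO.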

[18] = ATG_PXRE_CIS: Attagene CIS-FACTORIAL HepG2 Assay for human Pregnane X Receptor Element (PXRE) (AID 2282957); details: HepG2 Attagene CIS-FACTORIAL PXRE reporter, mRNA; actives raise or lower the signal
Procedure, shortened: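 Transiently transfected HepG2 cells were dosed and incubated for 24 h. RNA was then isolated, DNase-treated, reverse-transcribed and reporter sequences amplified. Labeled, HpaI-digested fragments were quantified by capillary electrophoresis against DMSO.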

[19] = ATG_GRE_CIS: Attagene CIS-FACTORIAL HepG2 Assay for human Glucocorticoid Response Elements (GRE) (AID 2282947); details: HepG2 GRE cis-reporter, Attagene multiplex mRNA; actives raise or lower the signal
Procedure, shortened: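 Following 24 h chemical exposure of transiently transfected HepG2 cells, total RNA was reverse-transcribed and reporter cDNA amplified, fluorescently labelled and sized by capillary electrophoresis. Signal gain or loss was fitted relative to DMSO vehicle.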

Measured: AC50

Signal transducer and activator of transcription 3 (Homo sapiens), sequence (P40763 whole entry, looked up): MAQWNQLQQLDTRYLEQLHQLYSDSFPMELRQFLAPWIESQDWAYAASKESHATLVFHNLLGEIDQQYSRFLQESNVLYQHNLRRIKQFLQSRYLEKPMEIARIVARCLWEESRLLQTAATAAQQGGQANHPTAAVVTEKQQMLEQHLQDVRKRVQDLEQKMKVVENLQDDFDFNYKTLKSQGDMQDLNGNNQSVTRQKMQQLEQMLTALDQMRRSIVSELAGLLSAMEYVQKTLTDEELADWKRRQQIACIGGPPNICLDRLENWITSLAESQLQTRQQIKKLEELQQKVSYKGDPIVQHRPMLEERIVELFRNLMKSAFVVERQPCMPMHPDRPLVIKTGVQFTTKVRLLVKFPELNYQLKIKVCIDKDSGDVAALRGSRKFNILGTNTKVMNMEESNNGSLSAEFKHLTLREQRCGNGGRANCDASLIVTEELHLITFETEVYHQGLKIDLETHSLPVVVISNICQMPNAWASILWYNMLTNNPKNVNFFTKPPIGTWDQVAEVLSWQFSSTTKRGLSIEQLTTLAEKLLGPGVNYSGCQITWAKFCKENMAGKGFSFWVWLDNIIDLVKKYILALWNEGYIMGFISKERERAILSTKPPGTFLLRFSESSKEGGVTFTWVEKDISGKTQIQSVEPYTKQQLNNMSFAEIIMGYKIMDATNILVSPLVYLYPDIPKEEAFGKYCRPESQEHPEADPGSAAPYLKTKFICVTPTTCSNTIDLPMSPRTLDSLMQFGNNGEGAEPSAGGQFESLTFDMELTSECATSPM
Heat shock factor protein 1 (Homo sapiens), sequence (Q00613 whole entry, looked up): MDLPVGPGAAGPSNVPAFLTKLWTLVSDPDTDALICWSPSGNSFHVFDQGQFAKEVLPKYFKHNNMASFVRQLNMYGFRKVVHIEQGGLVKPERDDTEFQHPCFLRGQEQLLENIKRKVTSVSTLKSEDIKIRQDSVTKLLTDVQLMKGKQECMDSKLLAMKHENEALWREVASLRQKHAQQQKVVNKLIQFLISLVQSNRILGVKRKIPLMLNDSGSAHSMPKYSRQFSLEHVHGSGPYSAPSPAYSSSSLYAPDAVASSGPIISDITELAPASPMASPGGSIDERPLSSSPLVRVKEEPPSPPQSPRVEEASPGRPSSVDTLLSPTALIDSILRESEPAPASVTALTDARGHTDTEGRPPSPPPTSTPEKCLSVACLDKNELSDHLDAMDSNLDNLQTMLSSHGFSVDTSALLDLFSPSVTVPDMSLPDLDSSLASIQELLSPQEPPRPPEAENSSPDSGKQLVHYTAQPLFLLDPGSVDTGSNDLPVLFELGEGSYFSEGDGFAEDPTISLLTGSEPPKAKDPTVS
Hypoxia-inducible factor 1-alpha (Homo sapiens), sequence (Q16665 whole entry, looked up): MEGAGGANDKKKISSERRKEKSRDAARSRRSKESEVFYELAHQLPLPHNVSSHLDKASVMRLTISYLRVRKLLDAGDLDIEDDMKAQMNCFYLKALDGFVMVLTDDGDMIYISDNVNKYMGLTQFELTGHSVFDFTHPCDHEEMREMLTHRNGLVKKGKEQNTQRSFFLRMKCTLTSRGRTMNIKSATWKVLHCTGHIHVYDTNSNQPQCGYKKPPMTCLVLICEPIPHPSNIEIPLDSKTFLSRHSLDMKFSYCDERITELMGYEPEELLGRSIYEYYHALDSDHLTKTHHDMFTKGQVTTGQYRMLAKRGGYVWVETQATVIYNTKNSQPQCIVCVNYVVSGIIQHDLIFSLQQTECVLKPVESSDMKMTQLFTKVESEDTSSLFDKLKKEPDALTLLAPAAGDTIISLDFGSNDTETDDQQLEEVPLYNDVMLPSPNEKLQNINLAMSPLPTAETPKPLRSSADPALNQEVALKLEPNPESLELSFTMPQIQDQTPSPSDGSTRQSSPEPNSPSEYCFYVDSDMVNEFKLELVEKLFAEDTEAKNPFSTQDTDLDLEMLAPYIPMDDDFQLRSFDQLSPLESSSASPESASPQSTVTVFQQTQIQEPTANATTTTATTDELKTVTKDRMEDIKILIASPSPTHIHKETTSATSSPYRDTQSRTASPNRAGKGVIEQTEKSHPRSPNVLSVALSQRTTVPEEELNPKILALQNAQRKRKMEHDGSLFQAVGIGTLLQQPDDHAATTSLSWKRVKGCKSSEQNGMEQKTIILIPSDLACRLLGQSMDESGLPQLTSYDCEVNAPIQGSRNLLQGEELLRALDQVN
Paired box protein Pax-6 (Homo sapiens), sequence (P26367 whole entry, looked up): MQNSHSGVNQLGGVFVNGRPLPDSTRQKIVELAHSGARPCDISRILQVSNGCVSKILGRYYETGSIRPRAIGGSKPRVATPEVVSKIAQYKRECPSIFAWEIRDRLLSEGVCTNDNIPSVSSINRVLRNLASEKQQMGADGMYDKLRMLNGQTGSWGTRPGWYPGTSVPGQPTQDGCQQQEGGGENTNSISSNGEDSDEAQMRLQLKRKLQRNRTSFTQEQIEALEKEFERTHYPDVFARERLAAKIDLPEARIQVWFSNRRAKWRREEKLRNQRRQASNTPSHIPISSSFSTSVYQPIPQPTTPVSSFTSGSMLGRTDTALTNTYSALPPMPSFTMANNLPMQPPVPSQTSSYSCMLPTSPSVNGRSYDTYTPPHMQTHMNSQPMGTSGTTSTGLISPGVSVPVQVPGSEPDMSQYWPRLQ
Transcription factor Sp1 (Homo sapiens), sequence (P08047 whole entry, looked up): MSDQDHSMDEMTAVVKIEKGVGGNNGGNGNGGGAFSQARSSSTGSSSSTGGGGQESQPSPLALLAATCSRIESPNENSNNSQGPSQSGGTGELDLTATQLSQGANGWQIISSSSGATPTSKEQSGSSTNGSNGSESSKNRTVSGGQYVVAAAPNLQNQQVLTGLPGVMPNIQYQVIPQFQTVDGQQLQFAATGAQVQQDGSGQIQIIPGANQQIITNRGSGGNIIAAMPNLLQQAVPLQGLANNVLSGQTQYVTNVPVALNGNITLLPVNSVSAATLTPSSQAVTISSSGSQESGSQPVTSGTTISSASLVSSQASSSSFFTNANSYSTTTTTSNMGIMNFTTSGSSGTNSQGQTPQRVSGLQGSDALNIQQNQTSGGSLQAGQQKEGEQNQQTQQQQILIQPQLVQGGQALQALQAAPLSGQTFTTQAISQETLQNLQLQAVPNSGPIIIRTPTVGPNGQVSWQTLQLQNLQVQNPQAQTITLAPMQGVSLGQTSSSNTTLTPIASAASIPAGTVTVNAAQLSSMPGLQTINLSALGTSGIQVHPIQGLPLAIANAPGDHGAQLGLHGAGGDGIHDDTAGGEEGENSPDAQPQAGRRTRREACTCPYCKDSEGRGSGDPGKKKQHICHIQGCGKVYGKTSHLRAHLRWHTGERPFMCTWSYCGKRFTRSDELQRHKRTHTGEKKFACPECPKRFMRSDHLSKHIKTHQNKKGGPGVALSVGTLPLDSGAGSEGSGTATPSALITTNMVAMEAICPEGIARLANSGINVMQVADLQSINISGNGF
Hepatocyte nuclear factor 6 (Homo sapiens), sequence (Q9UBC0 whole entry, looked up, the tested form may be a part): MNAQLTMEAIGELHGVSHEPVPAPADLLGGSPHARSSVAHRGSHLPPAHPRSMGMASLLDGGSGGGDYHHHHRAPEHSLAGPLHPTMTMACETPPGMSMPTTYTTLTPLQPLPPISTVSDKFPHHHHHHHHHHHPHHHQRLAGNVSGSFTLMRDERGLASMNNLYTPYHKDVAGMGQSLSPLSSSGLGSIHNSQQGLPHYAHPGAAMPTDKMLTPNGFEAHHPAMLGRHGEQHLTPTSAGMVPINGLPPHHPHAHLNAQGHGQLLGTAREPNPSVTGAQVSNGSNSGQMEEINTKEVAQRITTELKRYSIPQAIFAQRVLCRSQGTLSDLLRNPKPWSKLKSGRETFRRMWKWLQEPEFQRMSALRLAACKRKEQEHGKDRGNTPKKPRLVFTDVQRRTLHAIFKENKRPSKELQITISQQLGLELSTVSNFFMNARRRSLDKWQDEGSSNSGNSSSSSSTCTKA

Cc1ncc(CO)c(CO)c1O
not listed: [16] | [17] | [18] | [19]
inactive: all other assays above

O=c1ccc2ccccc2o1
not listed: [8] | [19]
inactive: all other assays above

Cc1cn([C@H]2C[C@H](N=[N+]=[N-])[C@@H](CO)O2)c(=O)[nH]c1=O
not listed: [16] | [17] | [18]
inactive: all other assays above

Clc1ccccc1C(c1ccccc1)(c1ccccc1)n1ccnc1
inactive: [19] | [2] | [3] | [4] | [11] | [13] | [15]
active: [1] 11.1 µM | [5] 19.1 µM | [6] 15 µM | [17] 11.1 µM | [7] 11.1 µM | [9] 11.1 µM | [10] 11.1 µM | [12] 3 µM | [14] 11.1 µM

C[C@]12CC[C@@H]3c4ccc(O)cc4CC[C@H]3[C@@H]1CC[C@H]2O
inactive: [19] | [1] | [2] | [3] | [4] | [5] | [6] | [17] | [7] | [8] | [9] | [10] | [11] | [12] | [13] | [14] | [15]
active: [6] 24.8 µM | [12] 27.6 µM | [15] 27.3 µM

CCCC(=O)OCCC(C)C
not listed: [17]
inactive: all other assays above

CCCCCCCCN(C)CCCCCCCC
not listed: [18]
inactive: all other assays above

CN1C(=O)N(c2ccccc2Br)Cc2cnc(Nc3ccc4c(c3)OCC(CO)O4)nc21 (configuration not stated)
active: [16] 9.59 µM | [6] 33.2 µM | [8] 2.65 µM | [9] 1.84 µM | [12] 21.1 µM | [14] 15.8 µM | [15] 0.116 µM
not listed: [17] | [18]
inactive: all other assays above
